# TSHR antag: antagonists of human thyroid stimulating hormone receptor; P16473; TSHR-expressing cells, TSH-stimulated cAMP HTRF, 2 h; hits give low values; activity change, negative = inhibition, % at 11.5 µM; actives 0.2% (n = 330,000);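 active = activity change below a set negative limit, meaning inhibition stronger than a set level, cut at about -70% in these data; inconclusive = activity change between two set negative limits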
# Target sequence (P16473 whole entry, looked up): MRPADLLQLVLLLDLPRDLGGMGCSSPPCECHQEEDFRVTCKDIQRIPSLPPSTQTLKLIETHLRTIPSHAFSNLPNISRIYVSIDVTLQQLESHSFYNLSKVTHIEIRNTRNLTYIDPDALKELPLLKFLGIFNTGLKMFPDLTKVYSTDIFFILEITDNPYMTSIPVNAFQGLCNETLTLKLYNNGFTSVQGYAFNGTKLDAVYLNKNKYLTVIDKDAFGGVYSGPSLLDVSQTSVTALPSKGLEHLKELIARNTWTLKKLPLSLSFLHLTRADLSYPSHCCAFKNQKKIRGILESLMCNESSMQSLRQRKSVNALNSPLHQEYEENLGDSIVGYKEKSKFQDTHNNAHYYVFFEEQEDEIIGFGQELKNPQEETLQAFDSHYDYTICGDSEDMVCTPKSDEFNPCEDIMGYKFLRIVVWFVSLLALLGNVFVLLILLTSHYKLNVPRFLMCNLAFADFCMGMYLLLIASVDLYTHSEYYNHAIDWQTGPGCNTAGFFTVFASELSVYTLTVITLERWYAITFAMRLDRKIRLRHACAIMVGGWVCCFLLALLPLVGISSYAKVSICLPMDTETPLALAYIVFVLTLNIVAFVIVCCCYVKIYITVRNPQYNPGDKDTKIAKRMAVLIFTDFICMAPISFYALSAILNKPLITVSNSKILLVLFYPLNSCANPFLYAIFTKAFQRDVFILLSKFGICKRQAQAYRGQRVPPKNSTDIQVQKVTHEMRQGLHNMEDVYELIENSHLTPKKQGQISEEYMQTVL
#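 Antagonism was scored as loss of TSH-driven cAMP in TSHR cells, stimulated with 4nM TSH (EC80) for 2 hours at 37 deg C and detected by homogeneous HTRF competition immunoassay.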
# ELG1 repair inh: inhibitors of ELG1-dependent DNA repair in HEK293T cells; HEK293T ELG1-luciferase reporter, luminescence, 16 h; DNA damage induced by 5-fluorouridine; Potency, µM (series often up to 46.1 µM), actives largely listed as inhibitors; actives 2.3% (n = 330,000); also: nearly all actives have a fitted effect of over 55% in size
#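 DMSO vehicle served as the neutral condition. Each well held 2,000 cells given 5-fluorouridine plus compound; after 16 hr at 37 °C/5% CO2, ONE-Glo was added and luciferase measured 30 min later.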
# RORgamma inh: blocks mouse ROR gamma transcriptional activity; Potency, µM (series often up to 53.6 µM), hits mostly inhibitors; P51450; Drosophila S2 Gal4-RORgamma UAS-luciferase reporter, 20 h; AID 2551; actives 5.4% (n = 310,000); also: nearly all actives have a fitted effect of over 60% in size
#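 A Gal4/UAS one-hybrid system in insect cells: metallothionein-promoter Gal4–ROR gamma fusion plus Photinus luciferase reporter. Copper sulfate 700 uM final, 20 hr ambient incubation, luminescent detection after 10 min with reagent.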
# Gal4-VP16 FLuc: Gal4-VP16 reporter inhibition counter-screen. Drosophila S2 Gal4-VP16 UAS-luciferase, luminescence, 20 h. actives 3.5% (n = 310,000). Potency, µM (highest dose often 53.6 µM), most hits filed as inhibitors;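 also: Gal4-VP16 expression switched on by copper sulfate through the metallothionein promoter; nearly all actives have a fitted effect of over 50% in size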
# Coupling enz: counter-screen for Giardia aldolase inhibitors: coupling enzyme system | coupling enzyme system counterscreen, AmpLite Red fluorescence | activity change, negative = inhibition, % at 58.2 µM, hits read low | actives 0.67% (n = 290,000) | AID 2472; in the data active = activity change below about -30%
#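 Counterscreen lacking aldolase: glyceraldehyde-3-phosphate coupling-enzyme reagent preincubated 10 min at RT with compound (at 57.5 uM final), then substrate/coupling system with AmpLite Red added; fluorescence read at 525/598 nm after 20 min RT.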
# Numbers stand for hits; . = inactive; ? = inconclusive; / = not tested or not shown; ! = not active in a repeat; [ ] = remark or other dose. Sampled rows, rich in hits. Any-hit rate of the full collection: about 8%. Unless noted, calls follow the shape of the dose curve; as a rule, active = well fitted curve in the direction sought with a large enough effect; inconclusive = small, poorly fitted or top-dose-only effect, or another doubt; inactive = no such curve, though single readings can be large; an effect the other way counts as inactive or inconclusive.
SMILES,TSHR antag,ELG1 repair inh,RORgamma inh,Gal4-VP16 FLuc,Coupling enz
CN1CCN(CCCN2c3ccccc3Sc3ccc(Cl)cc32)CC1,.,.,2.8µM!,?,.
CCOC(=O)N1CCN(C(=O)COc2cccc3c2CCN(Cc2ccc(F)cc2)C3=O)CC1,.,20.6µM,?,.,.
COc1ccc(Cl)cc1NC(=S)NCCC(c1ccccc1)c1ccccc1,.,.,7.08µM,4.47µM,.
O=c1[nH]c2cc([N+](=O)[O-])cc([N+](=O)[O-])c2[nH]c1=O,/,/,.,.,.
O=C(CSc1nc2ccccc2[nH]1)N1CCCCC1,.,?,.,.,.
CCN(CC)CCn1c(NCc2nc3ccccc3n2Cc2ccccc2)nc2ccccc21,.,.,11µM,?,.
C[C@@H]1CC[C@H]2C(=O)N3[C@@H](CC[C@@H](C)[C@@H]3c3ccc(Br)cc3)C(=O)N2[C@@H]1c1ccc(Br)cc1,/,/,.[10 µM],.[10 µM],.
O=C(CCN1C(=O)c2ccccc2C1=O)NC(=S)Nc1ccccc1,.,.,13µM,?,.
OC(CN1CCN(Cc2ccc3c(c2)OCO3)CC1)c1c[nH]c2ccccc12 (stereo not drawn),.,13µM,.,.,.
O=C(Nc1cccc(NC(=O)c2cccs2)c1)c1ccc([N+](=O)[O-])o1,.,16.4µM,.,?,.
O=C(NCc1ccc(/C=N\NC(=O)C(=O)Nc2ccccc2Br)o1)C(=O)Nc1ccccc1,.,.,11.2µM,?,.
CN(C)CC(=O)c1c(N)n(Cc2ccccc2)c(=O)n(C)c1=O,.,.,.,.,.
CCOCCCn1c(=S)[nH]c2cc(C(=O)NCCc3ccccc3)ccc2c1=O,.,.,?,.,.
O=C(N/N=C/c1cc(Br)cc([N+](=O)[O-])c1O)c1ccc(NC(=O)c2ccc(F)cc2)cc1,.,13µM,8.9µM,11µM,.
COc1ccc(C(=O)NCc2ccco2)cc1S(=O)(=O)NC1CC1,.,?,/,/,/
CCCCOc1ccc(Br)cc1CSC(=N)N,.,23.1µM,?,10µM,.
Cc1cc(O)c(/C=N/OCc2ccc(Cl)cc2Cl)c(=O)o1,.,.,13µM,?,.
COc1nccnc1NS(=O)(=O)c1ccc(NC(=S)NC(=O)c2ccccc2)cc1,.,.,.,.,.
CCCn1nnnc1NC(=O)COc1ccc(Br)cc1,.,.,2.5µM,7.1µM,.
Cc1nc(N=Nc2ccc(O)cc2)n[nH]1,.,?,.,.,.
CNC(=O)/C(C#N)=C/c1c(N(Cc2ccccc2)Cc2ccccc2)nc2c(C)cccn2c1=O,.,23.1µM,.,.,.
O=C(CCCN1C(=O)c2ccccc2C1=O)Nc1ccccc1,.,.,.,.,.
CCCCC/C=C\CC(O)/C=C/c1cccc(CC(O)CCCCO)n1 (stereo not drawn),.,/,.,.,.
Cc1c(C(=O)Nc2ccc3c(c2)OCCO3)sc2nc(-c3ccccc3)cn12,?,13µM,.,.,.
O=C(NCc1ccco1)c1cc(C(=O)C2CCCCC2)c[nH]1,.,?,.,.,.
SMILES,TSHR antag,ELG1 repair inh,RORgamma inh,Gal4-VP16 FLuc,Coupling enz
Cc1nc2ccccn2c1C(=O)N/N=C/c1cc(C)n(-c2ccc(Br)cc2)c1C,.,?,11µM,?,.
Nc1c(C(=O)NCc2ccco2)c2nc3ccccc3nc2n1CCc1ccccc1,.,?,?,.,-34
O=C1CNC(=S)N1c1nc2ccccc2s1,.,?,0.79µM,5.6µM,.
O=C(NCCc1ccc(Cl)cc1)C1CCC(CNc2nc(=S)[nH]c3ccccc23)CC1 (stereo not drawn),.,?,11µM,?,.
CCOC(=O)C1=C(C(C)=O)C(c2cccnc2)C(C#N)=C(N)O1 (stereo not drawn),.,.,.,.,-33.7
N#Cc1ccsc1NC(=O)C1CCCN1S(=O)(=O)c1cccs1 (stereo not drawn),.,.,/,/,/
CC(=O)NS(=O)(=O)c1ccc(NC(=O)c2ccc3c(c2)OCO3)cc1,.,?,20µM,.,.
CN(C)CCNC(=O)/C(=C/c1ccc(-c2cccc(Cl)c2)o1)NC(=O)c1ccccc1,.,.,3.16µM,?,.
N#Cc1c(N2CCCC(O)C2)nc(N)c2c(N)nc3c(c12)CC(=O)N3C12CC3CC(CC(C3)C1)C2 (stereo not drawn),.,?,4µM,?,.
O=C(Cn1cc[n+](Cc2ccccc2)c1)c1ccc([N+](=O)[O-])cc1,.,14.6µM,.,.,.
COc1ccccc1N1CCN(C(=O)C2CCC(Cn3c(=S)[nH]c4ccccc4c3=O)CC2)CC1 (stereo not drawn),.,?,2.5µM,5µM,.
CC(C)NC(=O)N1CCC2(CC1)CCN(C(=O)c1cc(C(F)(F)F)cc(C(F)(F)F)c1)CC2,/,/,.,.,.
COc1cc(NC(=O)COC(=O)/C=C/c2c(C)nn(-c3ccc(F)cc3)c2Cl)cc(OC)c1,.,?,.,.,.
COc1cc(OC)cc(C(=O)NC(=S)NCc2ccco2)c1,.,.,5µM,11µM,.
Cn1sc(=O)n(Cc2ccccc2)c1=O,/,/,3.16µM,?,.
CCc1ccc(NS(=O)(=O)c2ccc(OC)c(C)c2)cc1,.,.,.,?,.
CN(C)C(=S)Nc1ccc(Cc2ccncc2)cc1,.,.,.,.,.
Cc1cccc(N2N=C(C(=O)Nc3ccc(Cl)c(S(=O)(=O)N4CCOCC4)c3)CCC2=O)c1,.,?,/,/,/
CC(C)(C)[C@H]1COC(=O)CC/C=C\C[C@@H](CC(=O)N(CCO)Cc2ccccc2)C(=O)N1,.,?,/,/,/
Cc1ccccc1Sc1ncnc2onc(C)c12,.,.,7.08µM,?,.
Cc1ccccc1NC(=O)Nc1cccs1,.,.,?,.,.
COCC(=O)N1CCC[C@@]2(CCN(C(=O)Nc3ccccc3)C2)C1,/,/,.,.,.
C/C(=N\NC(=O)COc1ccc(C(C)(C)C)cc1)c1ccccc1,.,.,.,.,.
O=C(N/N=C/c1coc2ccc(Cl)cc2c1=O)c1ccncc1,.,16µM,.,.,.
COc1ccc(-c2cc(C(=O)O)c(C)o2)cc1OC,.,?,?,0.891µM,.
